Results as given in ChEMBL document CHEMBL1961873, “Compounds: GSK PKIS; Assays: Nanosyn kinase panel” (2012).

Assays:
[1] = biological target: T1, Tyrosine-protein kinase ITK/TSK (Homo sapiens) (UniProt Q08881); conditions: at 1 µM;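 note: values are mean percent inhibition of ITK from the GSK PKIS screen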
T1 sequence (whole entry): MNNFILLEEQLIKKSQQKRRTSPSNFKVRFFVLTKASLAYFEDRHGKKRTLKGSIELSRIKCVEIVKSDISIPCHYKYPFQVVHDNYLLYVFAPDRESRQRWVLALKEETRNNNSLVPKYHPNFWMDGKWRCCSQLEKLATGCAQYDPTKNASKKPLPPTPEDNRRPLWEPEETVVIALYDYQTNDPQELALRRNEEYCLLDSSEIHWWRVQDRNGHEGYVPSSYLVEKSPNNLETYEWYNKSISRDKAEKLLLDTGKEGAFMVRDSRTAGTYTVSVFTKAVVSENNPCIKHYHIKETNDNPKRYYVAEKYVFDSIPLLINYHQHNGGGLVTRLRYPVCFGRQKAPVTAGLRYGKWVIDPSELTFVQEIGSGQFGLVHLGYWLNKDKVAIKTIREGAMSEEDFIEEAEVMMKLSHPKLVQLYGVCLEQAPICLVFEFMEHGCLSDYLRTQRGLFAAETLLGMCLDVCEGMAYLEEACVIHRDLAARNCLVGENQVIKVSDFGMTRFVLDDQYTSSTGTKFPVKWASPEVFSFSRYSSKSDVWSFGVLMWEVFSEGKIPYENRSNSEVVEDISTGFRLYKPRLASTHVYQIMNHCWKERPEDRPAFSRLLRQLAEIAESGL

[2] = biological target: Tyrosine-protein kinase JAK1 (Homo sapiens) (UniProt P23458); conditions: at 0.1 µM
Sequence of Tyrosine-protein kinase JAK1 (Homo sapiens) (P23458 whole entry): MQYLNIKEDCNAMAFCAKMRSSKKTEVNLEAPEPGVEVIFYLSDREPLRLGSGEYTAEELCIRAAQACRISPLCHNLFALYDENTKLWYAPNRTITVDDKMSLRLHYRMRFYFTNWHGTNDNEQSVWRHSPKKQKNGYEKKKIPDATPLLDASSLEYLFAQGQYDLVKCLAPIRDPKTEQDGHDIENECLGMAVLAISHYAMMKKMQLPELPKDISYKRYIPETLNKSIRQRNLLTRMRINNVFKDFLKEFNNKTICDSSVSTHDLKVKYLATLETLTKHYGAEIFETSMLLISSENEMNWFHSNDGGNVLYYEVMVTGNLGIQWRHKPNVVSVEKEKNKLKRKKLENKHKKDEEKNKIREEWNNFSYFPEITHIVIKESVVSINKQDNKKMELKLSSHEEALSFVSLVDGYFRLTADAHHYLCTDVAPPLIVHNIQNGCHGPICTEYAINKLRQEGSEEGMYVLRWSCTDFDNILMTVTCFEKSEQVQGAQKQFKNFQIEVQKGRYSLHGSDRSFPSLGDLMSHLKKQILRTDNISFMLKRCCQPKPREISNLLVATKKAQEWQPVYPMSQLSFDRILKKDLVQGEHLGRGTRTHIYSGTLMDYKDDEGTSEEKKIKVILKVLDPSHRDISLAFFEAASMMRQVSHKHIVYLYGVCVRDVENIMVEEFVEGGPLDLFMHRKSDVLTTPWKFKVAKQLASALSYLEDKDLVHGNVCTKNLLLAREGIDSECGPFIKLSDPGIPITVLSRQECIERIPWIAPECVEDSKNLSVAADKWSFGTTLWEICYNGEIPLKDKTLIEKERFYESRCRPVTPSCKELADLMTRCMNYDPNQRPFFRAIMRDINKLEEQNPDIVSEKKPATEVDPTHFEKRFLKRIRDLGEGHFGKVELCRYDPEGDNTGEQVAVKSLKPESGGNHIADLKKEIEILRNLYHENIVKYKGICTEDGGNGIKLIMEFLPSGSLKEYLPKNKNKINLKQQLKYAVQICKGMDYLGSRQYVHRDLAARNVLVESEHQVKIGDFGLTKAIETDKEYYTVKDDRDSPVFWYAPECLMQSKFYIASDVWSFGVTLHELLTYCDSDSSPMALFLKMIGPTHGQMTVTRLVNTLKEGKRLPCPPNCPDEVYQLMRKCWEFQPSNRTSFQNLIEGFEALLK

[3] = biological target: Tyrosine-protein kinase JAK1 (Homo sapiens) (UniProt P23458); conditions: at 1 µM
[4] = biological target: Tyrosine-protein kinase JAK2 (Homo sapiens) (UniProt O60674); conditions: at 0.1 µM
Sequence of Tyrosine-protein kinase JAK2 (Homo sapiens) (O60674 whole entry): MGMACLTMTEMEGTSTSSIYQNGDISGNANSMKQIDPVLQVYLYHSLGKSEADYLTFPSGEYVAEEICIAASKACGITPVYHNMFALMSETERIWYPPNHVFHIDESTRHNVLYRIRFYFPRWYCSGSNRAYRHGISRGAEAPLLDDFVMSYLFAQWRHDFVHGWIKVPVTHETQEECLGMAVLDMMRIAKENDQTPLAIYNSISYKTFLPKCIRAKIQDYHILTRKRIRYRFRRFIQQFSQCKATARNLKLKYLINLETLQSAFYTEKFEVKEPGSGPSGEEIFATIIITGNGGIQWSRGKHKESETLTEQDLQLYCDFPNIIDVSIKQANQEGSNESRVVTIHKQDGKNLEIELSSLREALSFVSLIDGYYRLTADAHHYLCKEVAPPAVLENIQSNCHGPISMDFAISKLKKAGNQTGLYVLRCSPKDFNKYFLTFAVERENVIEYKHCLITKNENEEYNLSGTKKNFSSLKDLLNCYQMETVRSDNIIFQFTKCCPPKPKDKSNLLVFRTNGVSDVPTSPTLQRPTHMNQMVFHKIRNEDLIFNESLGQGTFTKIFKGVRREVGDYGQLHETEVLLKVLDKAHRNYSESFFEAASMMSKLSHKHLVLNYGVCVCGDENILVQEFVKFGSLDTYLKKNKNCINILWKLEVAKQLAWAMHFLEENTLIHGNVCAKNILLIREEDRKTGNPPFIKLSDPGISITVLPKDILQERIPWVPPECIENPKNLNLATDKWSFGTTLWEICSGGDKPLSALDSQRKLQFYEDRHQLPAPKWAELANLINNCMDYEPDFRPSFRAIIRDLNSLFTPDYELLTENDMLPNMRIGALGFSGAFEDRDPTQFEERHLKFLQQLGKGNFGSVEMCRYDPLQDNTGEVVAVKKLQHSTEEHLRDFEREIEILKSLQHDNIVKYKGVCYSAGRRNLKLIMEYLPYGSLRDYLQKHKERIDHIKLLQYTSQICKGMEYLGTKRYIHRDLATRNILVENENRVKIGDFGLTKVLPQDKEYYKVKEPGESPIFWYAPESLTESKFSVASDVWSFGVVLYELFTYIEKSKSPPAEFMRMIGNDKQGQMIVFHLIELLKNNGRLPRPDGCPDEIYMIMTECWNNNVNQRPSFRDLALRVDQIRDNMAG

[5] = biological target: Tyrosine-protein kinase JAK2 (Homo sapiens) (UniProt O60674); conditions: at 1 µM
[6] = biological target: T2, Tyrosine-protein kinase JAK3 (Homo sapiens) (UniProt P52333); conditions: at 0.1 µM
T2 sequence (whole entry): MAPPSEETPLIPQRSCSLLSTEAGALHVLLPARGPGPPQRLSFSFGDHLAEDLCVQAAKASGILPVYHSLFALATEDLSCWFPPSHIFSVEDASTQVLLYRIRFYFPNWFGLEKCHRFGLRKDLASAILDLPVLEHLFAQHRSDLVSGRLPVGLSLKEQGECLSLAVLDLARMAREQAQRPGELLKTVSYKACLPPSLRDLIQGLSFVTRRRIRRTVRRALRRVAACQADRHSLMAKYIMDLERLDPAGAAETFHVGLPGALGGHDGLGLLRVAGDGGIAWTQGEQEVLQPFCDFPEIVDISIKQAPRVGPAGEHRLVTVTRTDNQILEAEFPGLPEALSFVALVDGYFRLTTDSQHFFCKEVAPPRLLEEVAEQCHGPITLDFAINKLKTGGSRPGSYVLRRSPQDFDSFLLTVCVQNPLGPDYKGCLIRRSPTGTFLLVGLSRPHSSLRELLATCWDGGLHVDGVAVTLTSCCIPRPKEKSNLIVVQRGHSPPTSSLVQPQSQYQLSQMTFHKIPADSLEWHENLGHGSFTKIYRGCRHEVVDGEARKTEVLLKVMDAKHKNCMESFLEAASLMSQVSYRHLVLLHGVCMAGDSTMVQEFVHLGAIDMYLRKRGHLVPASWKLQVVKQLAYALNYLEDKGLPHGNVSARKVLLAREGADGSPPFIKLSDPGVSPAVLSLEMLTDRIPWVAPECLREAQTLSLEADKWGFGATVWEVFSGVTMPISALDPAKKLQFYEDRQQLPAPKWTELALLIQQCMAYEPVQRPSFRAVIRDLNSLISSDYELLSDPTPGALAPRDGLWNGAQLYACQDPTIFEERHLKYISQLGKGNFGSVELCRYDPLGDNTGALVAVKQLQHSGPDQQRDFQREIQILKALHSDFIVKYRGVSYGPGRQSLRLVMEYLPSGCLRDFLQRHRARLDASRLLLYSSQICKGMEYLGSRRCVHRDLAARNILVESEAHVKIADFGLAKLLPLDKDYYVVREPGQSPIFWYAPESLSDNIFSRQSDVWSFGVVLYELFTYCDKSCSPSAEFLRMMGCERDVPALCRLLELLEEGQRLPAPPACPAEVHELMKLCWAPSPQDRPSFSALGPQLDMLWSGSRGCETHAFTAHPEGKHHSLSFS

[7] = biological target: T2, Tyrosine-protein kinase JAK3 (Homo sapiens); conditions: at 1 µM
[8] = biological target: Vascular endothelial growth factor receptor 2 (Homo sapiens) (UniProt P35968); conditions: at 0.1 µM
[9] = biological target: Vascular endothelial growth factor receptor 2 (Homo sapiens) (UniProt P35968); conditions: at 1 µM
[10] = biological target: Mast/stem cell growth factor receptor Kit (Homo sapiens) (UniProt P10721); conditions: at 0.1 µM
Sequence of Mast/stem cell growth factor receptor Kit (Homo sapiens) (P10721 whole entry): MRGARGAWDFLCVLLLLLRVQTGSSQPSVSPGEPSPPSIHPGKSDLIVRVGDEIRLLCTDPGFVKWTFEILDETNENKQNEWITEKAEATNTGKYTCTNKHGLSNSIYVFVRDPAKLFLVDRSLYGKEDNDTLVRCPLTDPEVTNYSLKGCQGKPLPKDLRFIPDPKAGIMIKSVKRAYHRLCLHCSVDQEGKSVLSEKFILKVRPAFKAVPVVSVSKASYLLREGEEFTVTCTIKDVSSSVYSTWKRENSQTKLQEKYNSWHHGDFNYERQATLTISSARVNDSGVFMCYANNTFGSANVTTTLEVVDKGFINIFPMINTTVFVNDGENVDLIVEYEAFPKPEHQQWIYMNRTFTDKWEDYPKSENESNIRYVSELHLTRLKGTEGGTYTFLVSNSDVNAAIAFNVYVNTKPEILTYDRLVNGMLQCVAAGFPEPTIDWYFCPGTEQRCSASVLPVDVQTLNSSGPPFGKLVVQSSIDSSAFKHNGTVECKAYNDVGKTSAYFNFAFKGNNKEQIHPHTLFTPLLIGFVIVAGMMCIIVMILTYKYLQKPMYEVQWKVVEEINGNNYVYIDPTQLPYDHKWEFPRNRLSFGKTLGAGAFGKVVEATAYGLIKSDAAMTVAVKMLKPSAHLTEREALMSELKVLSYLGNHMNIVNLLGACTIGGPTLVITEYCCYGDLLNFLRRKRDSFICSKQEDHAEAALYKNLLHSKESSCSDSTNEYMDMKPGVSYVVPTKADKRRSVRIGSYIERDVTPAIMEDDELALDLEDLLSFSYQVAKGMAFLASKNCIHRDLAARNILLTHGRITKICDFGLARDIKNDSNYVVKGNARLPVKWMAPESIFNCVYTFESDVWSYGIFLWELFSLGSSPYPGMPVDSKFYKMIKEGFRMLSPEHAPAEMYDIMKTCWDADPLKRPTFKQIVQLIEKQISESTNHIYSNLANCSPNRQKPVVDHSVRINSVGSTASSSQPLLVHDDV

[11] = biological target: Mast/stem cell growth factor receptor Kit (Homo sapiens) (UniProt P10721); conditions: at 1 µM
[12] = system: Mast/stem cell growth factor receptor Kit (Homo sapiens), P10721 [D816V]; conditions: at 0.1 µM
Sequence of Mast/stem cell growth factor receptor Kit (Homo sapiens), P10721 [D816V] (P10721 whole entry D816V): as the sequence (P10721 whole entry) above, with D816V counted along it

[13] = system: Mast/stem cell growth factor receptor Kit (Homo sapiens), P10721 [D816V]; conditions: at 1 µM
[14] = system: Mast/stem cell growth factor receptor Kit (Homo sapiens), P10721 [T670I]; conditions: at 0.1 µM
Sequence of Mast/stem cell growth factor receptor Kit (Homo sapiens), P10721 [T670I] (P10721 whole entry T670I): as the sequence (P10721 whole entry) above, with T670I counted along it

[15] = system: Mast/stem cell growth factor receptor Kit (Homo sapiens), P10721 [T670I]; conditions: at 1 µM
[16] = system: Mast/stem cell growth factor receptor Kit (Homo sapiens), P10721 [V560G]; conditions: at 0.1 µM
Sequence of Mast/stem cell growth factor receptor Kit (Homo sapiens), P10721 [V560G] (P10721 whole entry V560G): as the sequence (P10721 whole entry) above, with V560G counted along it

[17] = system: Mast/stem cell growth factor receptor Kit (Homo sapiens), P10721 [V560G]; conditions: at 1 µM
[18] = biological target: Tyrosine-protein kinase Lck (Homo sapiens) (UniProt P06239); conditions: at 0.1 µM
Sequence of Tyrosine-protein kinase Lck (Homo sapiens) (P06239 2-509 limits assumed): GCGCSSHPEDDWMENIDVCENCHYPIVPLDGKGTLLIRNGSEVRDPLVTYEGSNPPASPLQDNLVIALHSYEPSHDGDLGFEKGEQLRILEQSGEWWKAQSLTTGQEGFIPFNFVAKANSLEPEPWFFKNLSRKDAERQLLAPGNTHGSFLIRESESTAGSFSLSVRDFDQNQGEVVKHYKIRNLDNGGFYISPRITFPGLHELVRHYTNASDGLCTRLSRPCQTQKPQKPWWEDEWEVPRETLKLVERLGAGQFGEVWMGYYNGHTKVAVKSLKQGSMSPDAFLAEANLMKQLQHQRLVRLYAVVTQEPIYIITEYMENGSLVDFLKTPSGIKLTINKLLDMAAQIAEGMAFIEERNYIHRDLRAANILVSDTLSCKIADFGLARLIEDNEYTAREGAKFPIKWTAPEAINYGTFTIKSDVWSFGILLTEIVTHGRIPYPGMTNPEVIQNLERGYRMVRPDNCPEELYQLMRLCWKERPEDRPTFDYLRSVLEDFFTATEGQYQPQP

[19] = biological target: Tyrosine-protein kinase Lck (Homo sapiens) (UniProt P06239); conditions: at 1 µM
[20] = biological target: Leukocyte tyrosine kinase receptor (Homo sapiens) (UniProt P29376); conditions: at 0.1 µM
Sequence of Leukocyte tyrosine kinase receptor (Homo sapiens) (P29376 whole entry): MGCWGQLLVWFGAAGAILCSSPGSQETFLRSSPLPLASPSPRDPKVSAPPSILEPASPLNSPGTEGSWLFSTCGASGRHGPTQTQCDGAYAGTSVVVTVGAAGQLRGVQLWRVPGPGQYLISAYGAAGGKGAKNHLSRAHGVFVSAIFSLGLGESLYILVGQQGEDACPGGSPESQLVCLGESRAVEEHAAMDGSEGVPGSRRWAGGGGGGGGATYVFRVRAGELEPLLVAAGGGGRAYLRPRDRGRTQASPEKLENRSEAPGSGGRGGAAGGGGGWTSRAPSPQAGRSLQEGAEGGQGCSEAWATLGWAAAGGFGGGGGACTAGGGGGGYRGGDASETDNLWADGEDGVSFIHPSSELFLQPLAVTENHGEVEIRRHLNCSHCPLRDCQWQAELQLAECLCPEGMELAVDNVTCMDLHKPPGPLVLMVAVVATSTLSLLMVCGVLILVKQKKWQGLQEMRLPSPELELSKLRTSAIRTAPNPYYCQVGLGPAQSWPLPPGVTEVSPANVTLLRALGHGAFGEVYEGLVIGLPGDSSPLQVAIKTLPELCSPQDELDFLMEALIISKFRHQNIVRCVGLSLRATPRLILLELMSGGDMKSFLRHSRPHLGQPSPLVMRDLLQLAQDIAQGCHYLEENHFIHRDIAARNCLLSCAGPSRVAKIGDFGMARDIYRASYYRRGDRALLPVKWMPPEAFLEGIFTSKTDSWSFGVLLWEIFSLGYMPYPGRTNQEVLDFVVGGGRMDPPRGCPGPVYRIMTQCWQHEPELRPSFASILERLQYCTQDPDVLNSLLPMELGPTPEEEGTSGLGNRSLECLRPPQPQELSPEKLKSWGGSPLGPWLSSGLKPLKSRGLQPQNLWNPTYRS

| SMILES | inhibition [1] | inhibition [2] | inhibition [3] | inhibition [4] | inhibition [5] | inhibition [6] | inhibition [7] | inhibition [8] | inhibition [9] | inhibition [10] | inhibition [11] | inhibition [12] | inhibition [13] | inhibition [14] | inhibition [15] | inhibition [16] | inhibition [17] | inhibition [18] | inhibition [19] | inhibition [20] |
| --- | --- | --- | --- | --- | --- | --- | --- | --- | --- | --- | --- | --- | --- | --- | --- | --- | --- | --- | --- | --- |
| CS(=O)(=O)CCNCc1nc(-c2ccc3ncnc(Nc4ccc(OCc5cccc(C(F)(F)F)c5)cc4)c3c2)cs1 | 2.53% | 1.05% | 3.96% | 1.09% | 3.08% | -0.8% | 1.6% | 2.88% | 9.28% | 1.96% | 12.8% | -0.14% | 1.52% | -0.86% | 3.13% | 0.77% | 6.02% | 2.25% | 6.83% | 3.1% |
| N#Cc1cccc(Nc2nccc(-c3cnn4ncccc34)n2)c1 | 21.1% | 2.54% | 14.9% | 2.15% | 22.1% | 5.73% | 36.2% | 12.1% | 43.9% | 78.3% | 100% | 4.4% | 9.63% | 32.2% | 88.5% | 24.4% | 71.6% | 4.61% | 18.3% | 6.31% |
| NS(=O)(=O)c1cccc(-c2cc3ccncc3cc2OCc2ccccc2)c1 | 3.72% | 0.51% | 2.7% | 1.82% | 0.92% | -0.33% | 0.81% | 13.4% | 17.1% | 6.67% | 8.38% | 6.43% | 5.87% | 2.04% | 1.1% | 3.77% | 9.47% | 2.52% | 5.46% | 2.44% |
| O=C1Nc2ccc(-c3cccnc3)cc2C1=Cc1cc(Br)c(O)c(Br)c1 | 2.67% | 2.38% | 1.97% | 1.07% | 3.68% | -1.1% | 15.8% | 4.5% | 10.1% | 3.48% | 3.66% | 3.44% | 2.96% | 3.51% | 0.52% | 0.16% | 2.16% | 3.31% | 13.2% | 4.94% |
| CCn1c(-c2nonc2N)nc2ccc(F)cc21 | 1.52% | 5.5% | 10.5% | 1.07% | 1.29% | -1.62% | -1.23% | 5.19% | 6.9% | 5.81% | 6.81% | 6.28% | 3.76% | 3.59% | 6.26% | -1.12% | -0.91% | 2.91% | 2.85% | 3.51% |
| CCCN1CCCC(c2ccc(Nc3nc(Nc4cc(F)ccc4C(N)=O)c4cc[nH]c4n3)c(OC)c2)C1 (stereo not given) | 6% | -0.47% | -0.81% | 1.82% | 2.51% | -1.48% | -3.27% | 7.45% | 16.6% | 8.98% | 13.1% | 4.45% | 4.83% | 2.47% | 3.44% | -0.05% | -0.43% | 1.09% | 6.22% | 95% |
| NS(=O)(=O)c1cccc(Nc2cc(-c3ccc(F)cc3)n[nH]2)c1 | 6.64% | 3.56% | 10.4% | 0.36% | 1.81% | -1.55% | 1.11% | 5.37% | 15.3% | 34.5% | 84.5% | 2.34% | 4.52% | 3.28% | 20.1% | 6.14% | 38% | 1.18% | 6.1% | 3.59% |
| Nc1nccc(C#Cc2cncnc2Nc2ccc(OCc3cccc(F)c3)c(Cl)c2)n1 | 3.09% | 2.03% | 2.27% | 1.73% | 1.57% | 0.41% | 4.42% | 6.4% | 10.6% | 3.65% | 2.68% | 3.2% | 2.1% | 1.97% | 1.54% | -1.72% | 1.13% | 1.54% | 8.03% | 3.49% |
| NC(=O)c1cccc(Nc2nccc(Nc3cccc(F)c3)n2)c1 | 2.4% | 3.17% | 32% | 2.34% | 46.6% | -1.62% | 2.72% | 5.1% | 44.7% | 42.5% | 82.6% | -0.14% | 2.14% | 0.52% | 7.62% | 2.06% | 32.6% | 2.44% | 15% | 0.75% |
| COc1cc(/C=N/Nc2ncnc3c2cnn3C(C)C)ccc1O | 5% | 2.44% | 14.2% | 0.62% | 0.55% | 0.75% | 3.25% | 4.03% | 19.8% | 8.94% | 53.3% | -1.37% | 4.07% | 3.16% | -0.48% | 1.9% | 7.86% | 16.7% | 52.8% | 1.55% |
| Cc1ccc2c(c1)/C(=N/Nc1ccc(S(N)(=O)=O)cc1)C(=O)N2 | 1.38% | -1.86% | -1.74% | -1.17% | -0.24% | 0.33% | 4.38% | 2.62% | 22.6% | 27.8% | 80.1% | -0.66% | -3.04% | 3.2% | 54.4% | 1.27% | 24.4% | 1.15% | 3.66% | 0.21% |
| C[C@@H](Oc1cc(-n2cnc3ccc(OC[C@@H](O)CO)cc32)sc1C(N)=O)c1ccccc1Cl | 0.81% | -2.88% | 0.21% | -0.63% | 0.06% | -0.17% | 19.7% | 1.39% | 22.2% | -0.46% | 4.68% | -3.17% | 1.58% | -1.2% | 0.87% | 3.36% | 2.13% | 1.2% | 6.12% | -0.43% |
| COC(=O)c1cncc(/C=C/c2c(C)cc(O)cc2C)c1 | 1.55% | 2.46% | 4.21% | 0.81% | 2.05% | -1.76% | 0.99% | 2.37% | 4.91% | 32.9% | 83.5% | 4.37% | 7.02% | 2.73% | 0.94% | 4.65% | 41.8% | 5.78% | 30.5% | 3.77% |
